This is an account of results in PubChem BioAssay (EPA / NIEHS).

Results filed as inconclusive are left out. Activity calls are given as the source filed them. The calls were made as follows: active = hit-call score of the fitted dose curve at least 0.9, where 1 is the maximum; inconclusive = response in the unintended direction; inactive = score below 0.9.

One assay can be described thus: ACEA_ER_AUC_viability: ACEA Biosciences xCELLigence Real-Time Cell Analysis on Estrogen Receptor Agonism for Viability (AID 2283782).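 Also: hit means loss of impedance signal meaning reduced cell growth or viability.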 In a few lines: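 Continuous-exposure impedance cell analysis uses T-47D cells in charcoal-stripped serum, eight 1:4 dilutions topping at 100 uM final, biological duplicate. Area under the growth curve at 80 h is fitted against DMSO baseline.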
Consider `Cc1nn(C)c(Oc2ccccc2)c1C=NOCc1ccc(C(=O)OC(C)(C)C)cc1`, for which the call was inactive.
As to `CCCCCOC(=O)COc1cc(N2C(=O)C3=C(CCCC3)C2=O)c(F)cc1Cl`, the compound was called inactive.
`S=C(S)NCCNC(=S)S.[Mn+2].[S-]C([S-])=NCCN=C([S-])[S-].[Zn+2]`: the call was inactive.
Broadly, the AC50 is the concentration at which the activity in the assay is half-maximal. As for `N#CSCSc1nc2ccccc2s1`, the AC50 was 10.9 µM (active).
As for `CCSC(=O)N(CC(C)C)CC(C)C`, the compound was called inactive.
Take `CCCOC(=O)c1ccc(C(=O)OCCC)nc1`: the call was inactive.
Take `CCCCC(CC)CN1C(=O)C2C3C=CC(C3)C2C1=O` (stereo not given): the AC50 was 70.2 µM (active).

The next assay can be described thus: STM_H9_NormalizedViability: Cytotoxicity Assessment at 120 hours in the Stemina devTOX quickPredict H9 human embryonic stem cell (hESC)-based Assay (AID 2283784). In outline: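 CellTiter-Fluor RFU, background-subtracted, expressed relative to 0.1% DMSO neutral control by plate. Pluripotent H9 cells; treatment with daily re-dosing. Plates carried 1uM methotrexate (positive) and 5 nM methotrexate (negative) references.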
`Cc1nn(C)c(Oc2ccccc2)c1C=NOCc1ccc(C(=O)OC(C)(C)C)cc1`: the AC50 was 0.0346 µM (active).
Consider `CCCCOC(=O)[C@@H](C)Oc1ccc(Oc2ccc(C(F)(F)F)cn2)cc1`, for which the AC50 is 73.8 µM (active).
Take `CCCCCOC(=O)COc1cc(N2C(=O)C3=C(CCCC3)C2=O)c(F)cc1Cl`: the result was inactive.
On to `CCOC(=O)C(C)Oc1ccc(Oc2cnc3cc(Cl)ccc3n2)cc1` (stereo not given), for which the outcome was inactive.
Still for that read-out and setting: the value for `S=C(S)NCCNC(=S)S.[Mn+2].[S-]C([S-])=NCCN=C([S-])[S-].[Zn+2]` was “inactive”.
Same read-out and setting: as for `CCNc1nc(N)nc(Cl)n1`, the entry is “inactive”.
With `C#CCOC(=O)[C@@H](C)Oc1ccc(Oc2ncc(Cl)cc2F)cc1`, the AC50 was 76 µM (active).
The same measure, in the same setting: the value for `N#CSCSc1nc2ccccc2s1` was 17.3 µM (active).
For `OB(O)O`, the outcome was inactive.
The same measure, in the same setting: as for `COC(=O)c1ccccc1C(=O)O`, the entry is “inactive”; as for `N[C@@H](Cc1cc(I)c(Oc2ccc(O)c(I)c2)c(I)c1)C(=O)O`, “inactive”.
On to `C[C@]12C[C@H](O)[C@H]3[C@@H](CCC4=CC(=O)CC[C@@]43C)[C@@H]1CC[C@@H]2C(=O)CO`, for which the AC50 was 80 µM (active).
Consider `CC(C)(C)[C@@H](O)[C@@H](Cc1ccc(Cl)cc1)n1cncn1`, for which the result was inactive.
The same measure, in the same setting: as for `CCCCOC(=O)C(C)Oc1ccc(Oc2ccc(C(F)(F)F)cn2)cc1` (stereo not given), the entry is “inactive”; as for `S=C([S-])NCCNC(=S)[S-].[Mn+2]`, “inactive”.
Same read-out and setting: as for `CCSC(=O)N(CC(C)C)CC(C)C`, the entry is “inactive”.
With `CCCN(CCC)c1c([N+](=O)[O-])cc(C(F)(F)F)c(N)c1[N+](=O)[O-]`, the outcome was inactive.
With `CCN(Cc1c(F)cccc1Cl)c1c([N+](=O)[O-])cc(C(F)(F)F)cc1[N+](=O)[O-]`, the AC50 was 50 µM (active).
